Consider 28 compounds from PubChem BioAssay.

A number with no mark means an inactive call. No rule for the calls is given here.

This assay in a line: blockers of DNA damage checkpoint Chk1 activation – imaging, HeLa, hydroxyurea, phospho-Chk1 antibody, percent positive cells, primary screen (AID 1186). Particulars: hydroxyurea-induced phospho-Chk1 immunofluorescence imaging, higher = more signal.
Turning to `Cc1ccc(S[C@]2(C(=O)NCC(F)(F)F)CC(=O)N(Cc3ccccc3Cl)[C@@H]2c2ccc(CO)cc2I)cc1`, the z-score was 0.395.

Regarding `Cc1ccc(S[C@]2(C(=O)O)CC(=O)N(Cc3ccccc3)[C@@H]2c2ccc(CO)cc2I)cc1`, the z-score was -0.123.

In the case of `COC(=O)C1(C)C=C2C(=C(c3ccccc3)C(=O)C2C)CN1` (stereo not drawn), the z-score is 0.74. Consider `CC(C)[Si]1(C(C)C)O[C@@H](c2ccccc2)c2cc(C3CC3)nc(-c3ccccc3)c21`, for which the z-score is -0.652. Regarding `CN1C(=O)C2C=CC(C(O)C(c3ccccc3)c3ccccc3)N(NC(=O)OC(C)(C)C)C2C1=O` (stereo not drawn), the z-score was 0.242. As for `COC(=O)[C@@H]1N=C(c2ccc(OCCCO)cc2)O[C@@H]1c1ccccc1N=[N+]=[N-]`, the z-score was -0.292. The figure for `C=C(/C(=C/C[C@H](OC(C)=O)c1ccc(OCCO)cc1)c1cnc2ccccc2c1)C(C)C` is -0.319. The figure for `COCCCNC(=O)[C@@]1(CCS(=O)(=O)c2ccccc2)N=C(c2ccc(OCCCO)cc2)O[C@H]1c1ccccc1` is -0.213. For the compound `CC(C)NC(=O)[C@@]1(c2ccc([N+](=O)[O-])cc2)CC(=O)N(CC23CC4CC(CC(C4)C2)C3)[C@@H]1c1ccc(CO)cc1I`, the z-score is -0.122. Regarding `CCCCCN1CC=CC23O[C@@H]4C=CCOC(=O)[C@@H]4[C@H]2C(=O)N(C(CO)C(C)C)[C@@H]3C1=O` (stereo partly drawn), the z-score was -0.0211. With `COc1ccc([Si](C)(C)[C@@H]2[C@@H](CCO)O[C@]3(C(=O)N(Cc4ccc(NC(C)=O)cc4)c4ccccc43)[C@H]2C)cc1`, the z-score was -0.861. Take `O[C@@H](Cc1ccccc1)[C@H]1C2C=CCCC(c3ccccc3)=C2CN1Cc1cccc(Cl)c1` (stereo partly drawn): the z-score is -0.215. `CN1C(=O)[C@@]2(CCC(=O)OC(C)(C)C)N=C(c3ccc(OCCCO)cc3)O[C@H]2c2ccccc21`: the z-score is -0.414. Regarding `O=C1NC(=O)C2C1C=CC(C(O)Cc1ccccc1)N2Nc1ccccn1` (stereo not drawn), the z-score was -0.349. Regarding `CO[C@H]1O[C@H](CO)[C@@H](OC(=O)Nc2ccc3c(c2)OCO3)[C@H](OC(=O)Nc2ccccc2-c2ccccc2)[C@@H]1OC(=O)Nc1ccccc1-c1ccccc1`, the z-score is -0.313.

With `CC(C)c1ccc(NN2C(C(O)c3ccc4c(c3)OCO4)C=CC3C(=O)N(c4ccccc4)C(=O)C32)cc1` (stereo not drawn), the z-score was -0.575. In the case of `COC(=O)[C@H]1COC(c2ccc(OCCCO)cc2)=N1`, the z-score is 0.101. As to `C[N+](C)(C)CCCCCCNC(=O)[C@@H]1C[C@@H]2C(=O)N3CCC[C@H]3C(=O)N2[C@@H]1c1cccc(OCCO)c1`, the z-score is -0.173. Consider `CS(=O)(=O)CCOC(=O)C1=CC(CCCO)=CC(c2cccs2)N(Cc2cccc(OC(F)(F)F)c2)C=C1C(=O)OCCS(C)(=O)=O` (stereo not drawn), for which the z-score is 0.724.

For `C=CCN1C(=O)[C@]2(O[C@H](CCn3cc(CCO)nn3)[C@@H]([Si](C)(C)c3ccc(OC)cc3)[C@@H]2C)c2cc(N3CCOC3=O)ccc21`, the z-score is -0.203. Regarding `CC(C)NC(=O)[C@@]1(C)c2ccccc2C(=O)N(Cc2cc(F)cc(C(F)(F)F)c2)[C@H]1c1ccc(CO)cc1`, the z-score was 0.0123. For the compound `CO[C@H]1O[C@H](CO)[C@@H](OC(=O)Nc2ccc(C#N)cc2)[C@H](OC(=O)c2cc3ccccc3[nH]2)[C@H]1OC(=O)c1cc2ccccc2[nH]1`, the z-score is -0.487. For `COc1ccc([Si](C)(C)[C@@H]2[C@@H](CC(=O)N3CCC[C@H]3CO)O[C@]3(C(=O)N(Cc4cccc(N5CCC5=O)c4)c4ccccc43)[C@H]2C)cc1`, the z-score was -0.532. For `CCCNC(=O)[C@@H]1c2ccccc2C(=O)N(Cc2ccccc2Cl)[C@H]1c1ccc(CO)cc1`, the z-score was -0.258. As to `C=C(/C(=C/C[C@@H](OC(=O)c1ccncc1)c1ccc(OCCO)cc1)c1cnc2ccccc2c1)C(C)C`, the z-score was -0.452. For `O=C1C[C@]2(c3ccc([N+](=O)[O-])cc3)C(=O)N(CCN3CCOCC3)c3cc(CO)ccc3[C@H]2N1CC12CC3CC(CC(C3)C1)C2`, the z-score is 0.416.

As for `CN(C)CCCNC(=O)[C@@H]1c2ccccc2C(=O)N(Cc2cc(F)cc(C(F)(F)F)c2)[C@H]1c1ccc(CO)cc1`, the z-score is 0.241. Regarding `CN(C)CCCNC(=O)[C@@H]1c2ccccc2C(=O)N(Cc2ccccc2)[C@H]1c1ccc(CO)cc1`, the z-score was 0.242.
